According to PubChem BioAssay (EPA / NIEHS):
Activity calls are given as the source filed them. The calls were made as follows: active = hit-call score of the fitted dose curve at least 0.9, where 1 is the maximum; inactive = score below 0.9.

Assay: APR_HepG2_P-H2AX_1hr: Apredica 1-hour HepG2 Assay for H2AX Phosphorylation (AID 2282673)
Conditions: high-content imaging, actives raise or lower the signal
Procedure: APR_HepG2_1hr is a cell-based, multiplexed-readout assay that uses HepG2, a human liver cell line, with measurements taken at 1 hour after chemical dosing in a 384-well plate.APR_HepG2_P-H2AX_1hr is one of 10 assay component(s) measured or calculated from the APR_HepG2_1hr assay. It is designed to make measurements of dna content, a form of viability reporter, as detected with fluorescence intensity signals by HCS Fluorescent Imaging technology.Data from the assay component APR_HepG2_P-H2AX_1hr was analyzed into 1 assay endpoint. This assay endpoint, APR_HepG2_P-H2AX_1hr, was analyzed with bidirectional fitting relative to DMSO as the negative control and baseline of activity. Using a type of viability reporter, measures of protein for gain or loss-of-signal activity can be used to understand the signaling at the pathway-level as they relate to the gene . Furthermore, this assay endpoint can be referred to as a primary readout, because this assay has produced multiple assay endpoints where this one serves a signaling function. To generalize the intended target to other relatable targets, this assay endpoint is annotated to the dna binding intended target family, where the subfamily is cellular response to DNA damage stimulus.
Cells were treated with dimethyl sulfoxide (DMSO) as a solvent control at a final concentration of 0.5% v/v or with compounds in DMSO with a resulting final DMSO concentration of 0.5% v/v. Compound treatment was done at concentrations of 0.39, 0.78, 1.56, 3.12, 6.24, 12.5, 25, 50, 100, and 200 uM in duplicate on each plate. Cells were treated with compounds for 1, 24, or 72 hr. Carbonyl […] m-chloro-phenylhydrazone (CCCP) and taxol were used as positive controls for mitochondrial function and cytoskeletal stability, respectively; DMSO served as the negative control for this experiment. Cells were fixed by the direct addition of 50 uL formaldehyde in Hank's Balanced Salt Solution (HBSS) to a final concentration of 3.7%. After incubation in the fixation medium for 30 min at room temperature (293-298 K), cells were rinsed twice with HBSS and treated with cell permeabilization buffer (16 uL of 0.5% Triton X-100) for 10 min at room temperature (293-298 K) before labeling. For mitochondrial membrane potential and mitochondrial measurements, pre-fixed cells were incubated with 50 uL of MitoTracker Red CMXRos (Invitrogen) at a concentration of 250 nM for 30 min before fixation. In the remaining cases, post-fixed cells were labeled by incubation with a multiplexed mixture of primary antibodies in HBSS for 60 min at room temperature (293-298 K) to detect immunoreactivity of c-Jun (1:500), phospho-histone H3 (1:100), phospho-histone H2A.x (1:200), p53 (1:400), alpha-tubulin (1:200) and Hoechst 33342 (2 ug/mL). Cells were labeled for multiplexed imaging on two separate plates: a) Hoechst 33342, MitoTracker Red, phospho-histone H3, and alpha-tubulin, and b) Hoechst 33342, phospho-histone H2A.x, and c-Jun. A final rinse with HBSS (50 uL) was performed before analysis. The primary and secondary antibodies for the proteins were phospho-histone H3 (rabbit anti-phospho-histone H3 and FITC-donkey anti-rabbit IgG), phospho-histone H2A.x (mouse anti-phospho-histone H2A.x and FITC-donkey anti-mouse IgG), c-Jun (rabbit anti-phospho-c-Jun and Cy3-donkey anti-rabbit IgG), p53 (sheep anti-p53 and Cy5-donkey anti-sheep IgG), alpha-tubulin (mouse anti-alpha-tubulin and Cy5-donkey anti-mouse IgG). These antibodies are available as the CellCiphr HepG2 assay kit (Millipore).Digital images of each well were captured using a Cellomics ArrayScan VTI (Thermo Scientific Cellomics) (0.8 NA objective, 0.63x optical coupler, and XF-93 filter set) at 20x magnification. The images were acquired using the autofocus feature of the ArrayScan instrument, which entails the following steps. First, the camera focuses on channel 1 (Hoechst 33342), where nuclei are identified. Second, a Z offset of 1 um is used for capturing mitochondria (MitoTracker Red). […]

Row | Structure (SMILES) | outcome | AC50
1 | CCCCSP(=O)(SCCCC)SCCCC | inactive | –
2 | CC1(C(=O)Nc2ccc(O)c(Cl)c2Cl)CCCCC1 | inactive | –
3 | CCOP(=O)(SC(C)CC)N1CCSC1=O (stereo not given) | inactive | –
4 | CON=C(C(=O)OC)c1ccccc1CON=C(C)c1cccc(C(F)(F)F)c1 | inactive | –
5 | CCOC(=O)COc1cc(-c2nn(C)c(OC(F)F)c2Cl)c(F)cc1Cl | inactive | –
6 | CNc1cnn(-c2cccc(C(F)(F)F)c2)c(=O)c1Cl | inactive | –
7 | CCc1cccc(C)c1N(C(=O)CCl)C(C)COC (stereo not given) | inactive | –
8 | C[N+]1(C)CCCCC1 | inactive | –
9 | CC[C@H](C)[C@H]1O[C@]2(C=C[C@@H]1C)C[C@@H]1C[C@@H](C/C=C(\C)[C@@H](O[C@H]3C[C@H](OC)[C@@H](O[C@H]4C[C@H](OC)[C@@H](NC)[C@H](C)O4)[C@H](C)O3)[C@@H](C)/C=C/C=C3\CO[C@@H]4[C@H](O)C(C)=C[C@@H](C(=O)O1)[C@]34O)O2 | – | 16.8 µM (active)
10 | COP(=O)(NC(C)=O)SC (stereo not given) | inactive | –
11 | CCOP(=S)(OCC)OC(Cl)C(Cl)(Cl)Cl (stereo not given) | inactive | –
12 | CCCCN(CC)c1c([N+](=O)[O-])cc(C(F)(F)F)cc1[N+](=O)[O-] | inactive | –
13 | Cc1nn(-c2cc(NS(C)(=O)=O)c(Cl)cc2Cl)c(=O)n1C(F)F | inactive | –
14 | CCOP(=S)(OCC)Oc1ccc([N+](=O)[O-])cc1 | inactive | –
15 | CNC(=O)Oc1cccc2c1OC(C)(C)O2 | inactive | –
16 | O=c1ccc(=O)[nH][nH]1 | inactive | –
17 | CCCSP(=O)(OCC)Oc1ccc(Br)cc1Cl (stereo not given) | inactive | –
18 | CCC(=O)Nc1ccc(Cl)c(Cl)c1 | inactive | –
19 | CCC(=NOC/C=C/Cl)C1=C(O)CC(C2CCOCC2)CC1=O (stereo not given) | inactive | –
20 | O=[N+]([O-])c1cc(C(F)(F)F)c(Cl)c([N+](=O)[O-])c1Nc1ncc(C(F)(F)F)cc1Cl | – | 21.6 µM (active)

Row | Structure (SMILES) | outcome | AC50
21 | COP(=O)(OC)OC(Br)C(Cl)(Cl)Br (stereo not given) | inactive | –
22 | CC(C1CC1)C(O)(Cn1cncn1)c1ccc(Cl)cc1 (stereo not given) | inactive | –
23 | CCOP(=S)(OCC)Oc1ccc2c(C)c(Cl)c(=O)oc2c1 | inactive | –
24 | CCc1cnc(C2=NC(C)(C(C)C)C(=O)N2)c(C(=O)O)c1 (stereo not given) | inactive | –
25 | CC(C)N(C(=O)SCC(Cl)=C(Cl)Cl)C(C)C | inactive | –
26 | CCNc1nc(Cl)nc(NC(C)(C)C#N)n1 | inactive | –
27 | CCCOCC(=Nc1ccc(Cl)cc1C(F)(F)F)n1ccnc1 | inactive | –
28 | CC(Oc1cccc(Cl)c1)C(=O)O (stereo not given) | inactive | –
29 | CNC(=O)ON=C(SC)C(=O)N(C)C | inactive | –
30 | COc1cc(OC)nc(Sc2cccc(Cl)c2C(=O)O)n1 | inactive | –
31 | Nc1nc(N)nc(NC2CC2)n1 | inactive | –
32 | Nc1c(Cl)cc([N+](=O)[O-])cc1Cl | inactive | –
33 | CCOP(=S)(Oc1cnc(C(C)(C)C)nc1)OC(C)C (stereo not given) | inactive | –
34 | CCOP(=S)(OCC)SCCSCC | inactive | –
35 | CCOP(=O)(OCC)Oc1cc(C)nc(C(C)C)n1 | inactive | –
36 | FC(F)C(F)(F)OCC(Cn1cncn1)c1ccc(Cl)cc1Cl (stereo not given) | inactive | –
37 | COP(=O)(OC)C(O)C(Cl)(Cl)Cl (stereo not given) | inactive | –
38 | C#CC(C)(C)NC(=O)c1cc(Cl)cc(Cl)c1 | inactive | –
39 | CCOC(=O)CC(SP(=O)(OC)OC)C(=O)OCC (stereo not given) | inactive | –
40 | CC(C)[C@H](C(=O)O[C@H](C#N)c1cccc(Oc2ccccc2)c1)c1ccc(Cl)cc1 | inactive | –
